The text below walks through data of PubChem BioAssay.

The structures appear in SMILES notation. Activity calls are given as the source filed them. Unless noted, no rule for the calls is given here.

Assay [1] in a line: compounds binding Alexa647 anti-His antibody – biochemical, small-molecule microarray, 635 nm fluorescence, artefact control for SMM control protein annotation, primary screen (AID 1128).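 Also: score merges feature fluorescence with signal-to-noise for each printed compound spot.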 Conditions: higher = more signal.
The test system of assay [2] is Human papillomavirus type 1a E7 protein (residues 1-88). Description: HPV1a E7 small-molecule binders, primary screen, biochemical, small-molecule microarray, residues 1-88, 635 nm (AID 1129). Conditions: small-molecule microarray binding, fluorescence 635 nm; higher = more signal.
Assay [3] concerns the target Focal adhesion kinase 1 (Homo sapiens) (UniProt Q05397). Description: PTK2 protein binding on printed compound slides – biochemical, small-molecule microarray, 635/667 nm fluorescence, BSA, DTT, primary screen (AID 1130).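 Also: composite of spot emission at 667 nm and signal to noise over triplicate slides.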 The settings on record: 635 nm fluorescence, higher = more signal.
Assay [4] relates to Fibrinogen (Alexa647-labelled). Description: Alexa647-fibrinogen binding to printed small molecules – biochemical, small-molecule microarray, 635/667 nm fluorescence, artefact control for SMM control-protein annotation, profiling panel (AID 1131).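 Also: z-score merges 667 nm fluorescence with per-spot signal-to-noise over triplicate slides.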 The settings on record: fibrinogen-A647 binding fluorescence, higher = more signal.
For assay [5], the target named is Follistatin (Homo sapiens) (UniProt P19883). Nature of the assay: FST protein binding to printed compounds – biochemical, small-molecule microarray, 635/667 nm fluorescence, primary screen (AID 1132). The settings on record: 635 nm fluorescence, higher = more signal.
Sequence of Follistatin (Homo sapiens) (P19883 whole entry, looked up): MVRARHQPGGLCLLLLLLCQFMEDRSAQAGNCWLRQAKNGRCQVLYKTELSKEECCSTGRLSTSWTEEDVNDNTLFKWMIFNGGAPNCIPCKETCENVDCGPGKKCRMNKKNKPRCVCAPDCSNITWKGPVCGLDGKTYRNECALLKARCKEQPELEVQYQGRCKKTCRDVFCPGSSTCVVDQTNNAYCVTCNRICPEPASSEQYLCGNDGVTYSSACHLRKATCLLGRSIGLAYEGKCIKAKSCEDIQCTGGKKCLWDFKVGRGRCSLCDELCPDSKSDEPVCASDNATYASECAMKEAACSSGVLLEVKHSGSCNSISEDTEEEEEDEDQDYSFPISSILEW
The target in assay [6] is Fibroblast growth factor 2 (Homo sapiens) (UniProt P09038). Nature of the assay: basic fibroblast growth factor binding to printed compounds – biochemical, small-molecule microarray, 635/667 nm fluorescence, primary screen (AID 1133). Conditions: FGF2, fluorescence 635/667, higher = more signal.
Sequence of Fibroblast growth factor 2 (Homo sapiens) (P09038 whole entry, looked up): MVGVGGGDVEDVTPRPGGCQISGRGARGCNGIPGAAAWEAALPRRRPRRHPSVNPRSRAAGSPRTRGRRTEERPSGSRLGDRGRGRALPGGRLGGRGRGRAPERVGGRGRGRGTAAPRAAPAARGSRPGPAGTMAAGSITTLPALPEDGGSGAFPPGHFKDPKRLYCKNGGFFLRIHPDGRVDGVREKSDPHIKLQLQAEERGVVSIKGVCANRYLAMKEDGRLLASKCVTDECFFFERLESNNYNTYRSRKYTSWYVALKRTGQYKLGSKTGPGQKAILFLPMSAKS
Assay [7] in a line: JC-1 mitochondrial potential readout, lung cancer cells – cell-based, A549, JC-1 fluorescence, basal, 24 h, 100 nL, profiling panel (AID 1138).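 Also: A549 lung adenocarcinoma cells under basal conditions with no added stimulus; test concentration not given here.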 The settings on record: higher = more signal.
The test system of the next assay is Lefty1. Description: Lefty1 protein binding to printed compounds – biochemical, small-molecule microarray, 635/667 nm fluorescence, primary screen (AID 1139). The settings on record: fluorescence 635/667, higher = more signal.
Assay [8] relates to wheat germ agglutinin (Triticum aestivum), Alexa647-labelled. Nature of the assay: Alexa647-WGA lectin binding to printed small molecules – biochemical, small-molecule microarray, 635/667 nm fluorescence, artefact control for SMM control-protein annotation, profiling panel (AID 1140).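 Also: score merges 667 nm feature emission with signal to noise over triplicate slides.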 The settings on record: WGA-A647 binding, 635 nm fluorescence, higher = more signal.
Assay [9] concerns the target Luciferin 4-monooxygenase (Photinus pyralis) (UniProt P08659). Nature of the assay: inhibition of purified Photinus pyralis luciferase – biochemical, luminescence, purified enzyme, 2006 set, primary screen (AID 1141).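 Also: cell-free assay with purified firefly luciferase at 100 ng per well in PBS; test concentration not given here.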 Conditions: purified firefly luciferase, SteadyGlo luminescence, 30 min; higher = more signal, called active from +8 up or from −8 down.
Assay [10] has as its system Wnt5a (protein binding on small-molecule microarray). Nature of the assay: small molecules binding Wnt5a protein – biophysical, small-molecule microarray, 635/667 nm fluorescence, primary screen (AID 1142).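 Also: fluorescence read at 667 nm with signal to noise per printed feature.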 Conditions: 635 nm fluorescence, higher = more signal.
Assay [11] can be described thus: ATP-based viability of Huh7 replicon cells – cell-based, CellTiter-Glo luminescence, basal, 48 h, cytotoxicity control for HCV replication inhibitor project, primary screen (AID 1143).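 Also: Huh7 hepatoma cells carrying a hepatitis C replication reporter with no stimulus; test concentration not given here.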 The settings on record: higher = more signal, called active from +8 up or from −8 down. (In general: Replicon systems follow genome replication, usually without infectious particles.)

Assay [12] is described as follows: Pseudomonas biofilm growth suppression – PAO1 strain, BacTiter-Glo luminescence, LB-PBS, primary screen (AID 1144). Conditions: P. aeruginosa PAO1 biofilm, 12 h, higher = more signal.
Assay [13] is described as follows: basal CRE-LacZ reporter activity in PC12 – cell-based, unstimulated, primary screen (AID 1145). Conditions: no forskolin, luminescence, 4.5 h, higher = more signal, called active from +8 up or from −8 down.
A short description of assay [14]: forskolin-driven CRE-LacZ activity in PC12 – cell-based, CRE-LacZ reporter, forskolin-stimulated, primary screen (AID 1146).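 Also: PC12 cells with 6xCRE LacZ reporter stimulated by forskolin 10 µM; beta-galactosidase reporter signal reflecting CREB driven transcription.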 Conditions: luminescence, 4.5 h, higher = more signal, called active from +8 up or from −8 down.
The target of assay [15] is Streptavidin (Streptomyces avidinii) (UniProt P22629). Nature of the assay: compounds binding control protein streptavidin – biophysical, small-molecule microarray, 635/667 nm fluorescence, artefact control for SMM compound annotation, primary screen (AID 1147).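 Also: signal reflects streptavidin binding to arrayed compounds as a control protein.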 The settings on record: higher = more signal.
Sequence of Streptavidin (Streptomyces avidinii) (P22629 whole entry, looked up): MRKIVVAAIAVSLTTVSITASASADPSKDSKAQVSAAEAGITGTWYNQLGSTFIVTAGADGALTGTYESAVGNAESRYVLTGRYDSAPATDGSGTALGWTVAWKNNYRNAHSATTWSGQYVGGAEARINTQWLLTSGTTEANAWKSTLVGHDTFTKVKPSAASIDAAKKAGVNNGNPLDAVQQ
The nature of assay [16]: probe aInhba binding on compound microarray – biochemical, small-molecule microarray, 635/667 nm fluorescence, primary screen (AID 1148).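 Also: score merges 667nm spot fluorescence with signal-to-noise for antibody binding to printed compounds.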 Conditions: higher = more signal.
Assay [17] deals with Torsin-1A (Homo sapiens) (UniProt O14656). Nature of the assay: TOR1A wild-type binding on microarray – cell lysate, small-molecule microarray, lysate, 635/667 nm, primary screen (AID 1149). The settings on record: COS7 hTOR1A-WT lysate, 635 nm fluorescence, higher = more signal.
Sequence of Torsin-1A (Homo sapiens) (O14656 whole entry, looked up): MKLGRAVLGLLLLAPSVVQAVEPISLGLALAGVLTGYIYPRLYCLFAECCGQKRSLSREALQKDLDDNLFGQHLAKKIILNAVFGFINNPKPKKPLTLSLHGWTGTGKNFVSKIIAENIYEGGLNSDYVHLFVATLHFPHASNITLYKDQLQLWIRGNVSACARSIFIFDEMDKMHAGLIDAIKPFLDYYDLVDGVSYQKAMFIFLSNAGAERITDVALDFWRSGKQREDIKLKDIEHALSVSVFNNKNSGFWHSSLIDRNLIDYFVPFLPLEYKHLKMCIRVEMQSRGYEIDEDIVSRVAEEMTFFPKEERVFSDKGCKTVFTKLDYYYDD
Assay [18] shares this target. Nature of the assay: torsin A mutant lysate binding on microarrays – cell lysate, small-molecule microarray, COS7 lysate, 635/667 nm fluorescence, primary screen (AID 1150).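 Also: score pools 667 nm emission and signal to noise measuring lysate protein binding.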 The settings on record: COS7 hTOR1A mutant lysate, 635 nm fluorescence, higher = more signal.
The subject of assay [19] is Sonic hedgehog protein (Shh). Description: Sonic hedgehog microarray binding compounds – biochemical, small-molecule microarray, 635/667 nm fluorescence, primary screen (AID 1151).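 Also: Shh protein binding to compounds spotted on small-molecule microarray slides; score combines spot fluorescence intensity with signal-to-noise across triplicate slides.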 Conditions: 635 nm fluorescence, higher = more signal.

Sequence of Focal adhesion kinase 1 (Homo sapiens) (Q05397 whole entry, looked up): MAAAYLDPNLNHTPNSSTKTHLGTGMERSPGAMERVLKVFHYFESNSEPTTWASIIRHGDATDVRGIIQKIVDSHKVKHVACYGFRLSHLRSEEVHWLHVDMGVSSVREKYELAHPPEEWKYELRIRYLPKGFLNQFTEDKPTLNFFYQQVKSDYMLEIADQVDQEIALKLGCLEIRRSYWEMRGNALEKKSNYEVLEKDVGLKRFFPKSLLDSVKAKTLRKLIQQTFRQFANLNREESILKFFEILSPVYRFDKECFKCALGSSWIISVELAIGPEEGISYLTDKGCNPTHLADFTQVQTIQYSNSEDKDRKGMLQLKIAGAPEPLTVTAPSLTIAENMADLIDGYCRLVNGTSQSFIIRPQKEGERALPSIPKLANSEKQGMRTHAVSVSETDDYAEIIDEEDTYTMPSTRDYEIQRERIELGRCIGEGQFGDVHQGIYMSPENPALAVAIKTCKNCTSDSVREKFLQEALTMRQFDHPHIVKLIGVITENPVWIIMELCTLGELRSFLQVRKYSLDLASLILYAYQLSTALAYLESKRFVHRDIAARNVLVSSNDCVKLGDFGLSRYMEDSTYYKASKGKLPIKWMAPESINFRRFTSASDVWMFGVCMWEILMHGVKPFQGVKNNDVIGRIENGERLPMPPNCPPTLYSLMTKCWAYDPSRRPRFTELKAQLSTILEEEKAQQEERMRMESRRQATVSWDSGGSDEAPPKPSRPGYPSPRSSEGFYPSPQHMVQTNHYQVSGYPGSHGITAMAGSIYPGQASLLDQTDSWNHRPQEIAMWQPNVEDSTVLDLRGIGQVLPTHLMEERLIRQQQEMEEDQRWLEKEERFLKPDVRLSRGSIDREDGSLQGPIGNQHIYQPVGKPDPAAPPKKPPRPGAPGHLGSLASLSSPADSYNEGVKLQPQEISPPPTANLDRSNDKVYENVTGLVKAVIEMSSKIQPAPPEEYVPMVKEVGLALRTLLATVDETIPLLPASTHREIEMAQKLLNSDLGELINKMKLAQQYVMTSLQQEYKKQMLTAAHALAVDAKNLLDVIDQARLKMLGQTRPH
Sequence of Luciferin 4-monooxygenase (Photinus pyralis) (P08659 whole entry, looked up): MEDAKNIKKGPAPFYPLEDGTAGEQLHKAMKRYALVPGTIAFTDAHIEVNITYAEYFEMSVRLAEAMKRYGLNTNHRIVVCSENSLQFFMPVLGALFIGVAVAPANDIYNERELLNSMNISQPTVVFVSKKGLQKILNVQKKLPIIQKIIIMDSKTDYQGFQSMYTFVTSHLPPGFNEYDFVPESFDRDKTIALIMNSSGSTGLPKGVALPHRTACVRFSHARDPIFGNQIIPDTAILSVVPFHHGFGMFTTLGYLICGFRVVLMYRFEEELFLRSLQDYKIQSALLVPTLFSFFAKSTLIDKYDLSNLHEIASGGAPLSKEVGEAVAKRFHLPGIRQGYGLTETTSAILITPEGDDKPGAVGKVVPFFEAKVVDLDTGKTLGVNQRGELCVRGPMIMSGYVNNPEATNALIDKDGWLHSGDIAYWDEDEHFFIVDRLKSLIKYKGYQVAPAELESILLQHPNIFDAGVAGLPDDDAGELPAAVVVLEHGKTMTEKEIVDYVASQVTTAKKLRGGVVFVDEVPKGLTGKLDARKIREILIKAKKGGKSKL

As for `C=CCOC(=O)[C@H]1[C@@H]2C(=O)O[C@@H](c3ccccc3)[C@@H](c3ccccc3)N2[C@@H](c2ccc(OCCOC(=O)[C@@H]3C[C@@H]4C(=O)NCC(=O)N4[C@@H]3c3ccc(O)cc3)cc2)[C@]12C(=O)Nc1ccccc12`, the composite z-score in assay [1] amounted to 1.56; in [2] it was 1.19; in assay [3], 0.564; in assay [4] it was 0.478; in assay [5], 1.35; in assay [6], 1.72. For the same compound, the composite z-score with Lefty1 was 1.18; in assay [8], -0.233; in assay [10], 0.773; in assay [15], -0.0156; in assay [16], -0.0221; in the assay with Torsin-1A (Homo sapiens) [17], 0.342. In addition, the composite z-score with Torsin-1A (Homo sapiens) [18] was 0.767; in [19], 2.28. The z-score was -1.43 in assay [7]; -2.56 (inactive) in assay [9]; -0.987 (inactive) in [11]; -0.759 (inactive) in [12]; 0.0205 (inactive) in assay [13]; -0.979 (inactive) in assay [14].
Regarding `COc1ccc(CCNC(=O)[C@@]2(Sc3ccc(C)cc3)CC(=O)N(Cc3ccccc3Cl)[C@@H]2c2ccc(CO)cc2I)cc1`, the composite z-score was 2.25 in assay [1]; 0.349 in [2]; -0.0568 in assay [3]; 0.35 in assay [4]; 1.03 in assay [5]; 0.664 in assay [6]. Besides, the composite z-score with Lefty1 is -0.954; in [8] it was 0.593; in assay [10], -0.234; in [15], -0.539; in assay [16], 0.12; in the assay with Torsin-1A (Homo sapiens) [17], -0.794. In addition, the composite z-score was -0.491 in the assay with Torsin-1A (Homo sapiens) [18] and 0.153 in assay [19]. For the same compound, the z-score in [7] is 2.03; in assay [9] it was 0.674 (inactive); in [11], -2.2 (inactive); in assay [12], 0.0319 (inactive); in [13], 0.569 (inactive); in assay [14], 1.12 (inactive).
Take `C=C(C(=O)CC[C@H](OC(C)=O)c1ccc(OCCO)cc1)C(C)C`: the composite z-score in assay [1] was 0.772; in assay [2] it was -0.02; in [3], -0.381; in assay [4], 0.711; in assay [5], 1.4; in assay [6], 0.911. The composite z-score in the assay on Lefty1 was 1.45; in assay [8], 0.0674; in assay [10] it was 0.35; in [15] it was 0.934; in assay [16], -0.125; in the assay with Torsin-1A (Homo sapiens) [17], 0.612. Besides, the composite z-score with Torsin-1A (Homo sapiens) [18] was 0.909; in assay [19] it was 2.13. For the same compound, the z-score in [7] was -0.217; in assay [9], -0.503 (inactive); in assay [11], -8.04 (active); in assay [12], -0.28 (inactive); in assay [13] it was 1.63 (inactive); in assay [14] it was 0.655 (inactive).
On to `C=CCNC(=O)[C@H]1[C@@H]2C(=O)O[C@@H](c3ccccc3)[C@@H](c3ccccc3)N2[C@@H](c2ccc(O)cc2)[C@]12C(=O)N(C(=O)OCCOC)c1ccc(C#CCCO)cc12`, for which the composite z-score is 1.03 in [1]; -0.0757 in assay [2]; 0.38 in assay [3]; 0.288 in assay [4]; 0.448 in [5]; 0.748 in [6]. Besides, the composite z-score in the assay with Lefty1 is -0.0874; in assay [8], -0.163; in assay [10], 0.317; in assay [15] it was -0.0841; in assay [16], -0.0954; with Torsin-1A (Homo sapiens) [17], 0.846. Moreover, the composite z-score is 0.432 in the assay with Torsin-1A (Homo sapiens) [18] and 1.08 in assay [19]. Moreover, the z-score in assay [7] is 0.956; in assay [9] it was -0.923 (inactive); in assay [11], -0.185 (inactive); in assay [12], -0.176 (inactive); in assay [13] it was -0.141 (inactive); in assay [14] it was 0.567 (inactive).
For `COc1ccc([Si](C)(C)[C@H]2[C@H](CCn3cc(CCO)nn3)O[C@@]3(C(=O)N(Cc4ccc(N5CCOC5=O)cc4)c4ccccc43)[C@@H]2C)cc1`, the composite z-score in [1] amounted to 1.88; in [2], 1.16; in [3] it was 0.105; in assay [4], 0.505; in assay [5], 0.308; in assay [6], 0.308. The composite z-score was 0.419 in the assay with Lefty1; 0.829 in assay [8]; -0.0483 in assay [10]; -0.0903 in assay [15]; -0.0044 in assay [16]; 0.676 in the assay with Torsin-1A (Homo sapiens) [17]. The composite z-score worked out at 0.806 in the assay with Torsin-1A (Homo sapiens) [18] and 1.59 in assay [19]. Further, the z-score in [7] was 1.26; in [9] it was -0.648 (inactive); in assay [11], -4.12 (inactive); in assay [12] it was 9e-05 (inactive); in assay [13], 0.469 (inactive); in [14] it was -2.21 (inactive).
